# According to PubChem BioAssay:
# Activity calls are given as the source filed them.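 How the source made its calls, unless noted: active means inhibition at or above 50% at 10 µM; inactive means inhibition below 50%.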 Where a SMILES comes first, the peptide text is derived from it. The star is where a group is joined. Boc = CC(C)(C)OC(=O)*
# How the values were obtained:
# [1] = inhibitors of TNFa-induced NFkB p65 translocation, primary screen, imaging, HUVEC, MLSMR starter and 10KST1 sets (AID 438;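 active means inhibition above 20% together with a positive visual image hit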;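 further: compound added about 3h40 before a 20 min TNFalpha stimulation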;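 on inhibition: signal is the nuclear over cytoplasmic p65 intensity ratio per well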); settings: HUVEC TNFa-induced p65 nuclear translocation; cell count: measured here: nuclei count (cytotoxicity indicator), at 2.08 µM; inhibition: at 2 µM, stronger effect = higher value, 0% TNFa-plus-vehicle, 100% no-TNFa wells
# [2] = inhibitors of mutant huntingtin aggregation, primary screen, imaging, exon1htt(103Q)mCFP cells, high-content imaging (AID 483;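 active means visual image review flags a hit and inhibition of aggregation exceeds 20%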;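 further: compound exposure lasted 3 days before fixation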;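 on nuclei count: percent of the per-plate median nuclei count of sample wells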); settings: exon1htt(103Q)mCFP cell line, aggregate imaging, at 2 µM; inhibition of aggregation: stronger effect = higher value; nuclei count: measured here: cell count, toxicity
# [3] = inhibitors of E-selectin induction by TNFa, primary screen, imaging, HUVEC, immunofluorescence, MLSMR starter and 10KST1 sets (AID 487;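 active means visually confirmed hit in the image check and inhibition above 20%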;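 on inhibition: signal is fraction of cell area covered by stained E-selectin grains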;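 on nuclei count: 100% = median nuclei count of all wells on the same plate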); settings: HUVEC TNFalpha-induced E-selectin immunofluorescence imaging, at 2 µM; inhibition: stronger effect = higher value; nuclei count: measured here: cell number, toxicity
# [4] = target: Voltage-gated potassium channel subunit beta-2 (Rattus norvegicus) (UniProt P62483); test: KvBeta enzyme negative modulators, primary screen, biochemical, NADPH fluorescence (AID 622;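 active means fluorescence slope higher than the sample average by over 3 SD, cut at about -0.22 in these data, passing the limit was not always enough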;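 further: slope of raw intensity against log time taken from 70 to 1610 s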); settings: recombinant KvBeta, 4-cyanobenzaldehyde reduction, at 10 µM, stronger effect = higher value
# [5] = target: Voltage-gated potassium channel subunit beta-2 (Rattus norvegicus) (UniProt P62483); test: KvBeta positive modulators, primary screen, biochemical, NADPH fluorescence (AID 623;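 active means NADPH fluorescence slope more negative than the mean of all samples by about 3 SD, 99.7% confidence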;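 further: fluorescence intensity change per second fitted from 20 to 320 s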); settings: Recombinant KvBeta, NADPH fluorescence decrease slope, 10 min; at 10 µM; stronger effect = lower value
# [6] = target: Alpha-2C adrenergic receptor (Homo sapiens) (UniProt P18825); test: modulators of alpha2C/GIRK thallium flux, primary screen, cell-based, HEK293 alpha2C/GIRK1/2 (AID 624;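 active means fluorescence slope after compound addition differing from the mean of all screened samples at 99.7% confidence, in either direction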;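 further: slope of fluorescence ratio to pre-addition baseline per second over 15 to 24 s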); settings: thallium flux BTC fluorescence, at 10 µM, actives lie on both sides
# [7] = inhibitors of Sendai virus-induced IRF3 signaling, primary screen, TLR/RLR signaling modifier project, cell-based, Sendai virus stimulus, luciferase, 10K MLSCN set (AID 602276); settings: HEK293 RL24 IRF3 luciferase reporter, at 10 µM, stronger effect = higher value;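 further: firefly luciferase from ISG56 promoter only with Renilla not read in this screen; 0% = Sendai virus plus DMSO and 100% = medium plus DMSO without virus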
# [8] = inhibitors of poly I:C-induced TLR3 signaling, primary screen, cell-based, poly I:C stimulus, luciferase, 10K MLSCN set (AID 602277;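 active means inhibition of the reporter signal at or above 50%; inactive means inhibition below 50%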); settings: HEK293-TLR3 RL24 IRF3 luciferase reporter, at 10 µM, stronger effect = higher value
# Sequence of Voltage-gated potassium channel subunit beta-2 (Rattus norvegicus) (P62483 whole entry, looked up): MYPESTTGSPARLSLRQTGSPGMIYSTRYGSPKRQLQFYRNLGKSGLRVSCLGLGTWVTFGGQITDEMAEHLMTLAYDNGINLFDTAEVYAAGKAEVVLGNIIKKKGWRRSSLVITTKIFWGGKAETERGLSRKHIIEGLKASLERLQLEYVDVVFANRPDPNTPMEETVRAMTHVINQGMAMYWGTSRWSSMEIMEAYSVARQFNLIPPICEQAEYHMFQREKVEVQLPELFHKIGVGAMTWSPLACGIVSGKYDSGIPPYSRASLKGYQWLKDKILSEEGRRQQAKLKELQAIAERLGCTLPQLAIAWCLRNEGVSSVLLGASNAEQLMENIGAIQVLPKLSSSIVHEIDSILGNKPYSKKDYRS
# Sequence of Alpha-2C adrenergic receptor (Homo sapiens) (P18825 whole entry, looked up): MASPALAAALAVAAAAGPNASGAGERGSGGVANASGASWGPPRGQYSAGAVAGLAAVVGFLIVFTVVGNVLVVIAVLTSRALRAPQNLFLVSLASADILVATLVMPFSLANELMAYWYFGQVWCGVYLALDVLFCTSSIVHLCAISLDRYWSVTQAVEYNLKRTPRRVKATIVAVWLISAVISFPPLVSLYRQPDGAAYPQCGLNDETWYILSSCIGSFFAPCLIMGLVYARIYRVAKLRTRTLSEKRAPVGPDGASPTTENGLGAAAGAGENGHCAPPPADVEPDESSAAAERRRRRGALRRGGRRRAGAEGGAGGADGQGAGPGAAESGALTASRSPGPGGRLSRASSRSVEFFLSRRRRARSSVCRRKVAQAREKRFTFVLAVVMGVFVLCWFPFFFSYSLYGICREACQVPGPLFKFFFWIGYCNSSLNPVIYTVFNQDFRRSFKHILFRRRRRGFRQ
SMILES,cell count [1],inhibition [1],inhibition of aggregation [2],nuclei count [2],inhibition [3],nuclei count [3],fluorescence slope [4],NADPH fluorescence slope [5],slope [6],inhibition [7],inhibition [8]
Cc1cc(C)n2cc(CSc3nnnn3-c3ccc(Cl)cc3)nc2n1,446,2.4% (inactive),-22.5% (inactive),99.6%,15.8% (inactive),91.8%,-0.517 (inactive),-3.7e-05 (inactive),0.00492 (inactive),19.2% (inactive),16.6% (inactive)
O=C(/C=N/O)NCc1ccncc1,420,1.2% (inactive),0.7% (inactive),98.3%,28.2% (inactive),88%,-0.606 (inactive),-2.2e-05 (inactive),0.00648 (inactive),8.28% (inactive),11.3% (inactive)
Cc1ccc(S(=O)(=O)NCC(=O)N(CC(=O)NC2CCCCC2)Cc2ccco2)cc1,294,8.1% (inactive),12.7% (inactive),97.1%,-54.4% (inactive),110%,-0.431 (inactive),-4.7e-05 (inactive),0.00754 (inactive),8.19% (inactive),20% (inactive)
COc1ccc(Cn2nnnc2C(c2cccnc2)N2CCN(c3ccc(O)cc3)CC2)cc1 (stereo not drawn),682,-7.2% (inactive),-1.9% (inactive),92.7%,-51.9% (inactive),117%,-0.514 (inactive),-5.3e-05 (inactive),0.00403 (inactive),15% (inactive),21.3% (inactive)
c1ccc(-c2nnc(-c3ccco3)n2-c2ccccc2)cc1,383,4.1% (inactive),8.4% (inactive),102%,-75.9% (inactive),126%,-0.47 (inactive),-2.4e-05 (inactive),0.00639 (inactive),15.2% (inactive),20.5% (inactive)
CCN(CC)c1nc2nonc2nc1N(CC)CC,314,-11.8% (inactive),-1.5% (inactive),100%,-12.1% (inactive),94.7%,-0.446 (inactive),-5.6e-05 (inactive),0.00553 (inactive),14.3% (inactive),21.8% (inactive)
CC(C)(C)OC(=O)N1CCCC1C(=O)NC(Cc1ccccc1)C(=O)O (stereo not drawn) (Boc-Pro-Phe-OH; configuration not given here),431,1% (inactive),4.3% (inactive),99.5%,21.6% (inactive),101%,-0.607 (inactive),1.1e-05 (inactive),0.00669 (inactive),12.2% (inactive),17.2% (inactive)
O=C(C1CC1)N1CCc2cc(Br)cc(S(=O)(=O)N3CCOCC3)c21,300,2.2% (inactive),-4.4% (inactive),106%,-22.9% (inactive),112%,-0.59 (inactive),-3.6e-05 (inactive),0.00736 (inactive),15.4% (inactive),24.8% (inactive)
CC(NC(=O)COc1ccc(Br)cc1)C(=O)O (stereo not drawn),434,6% (inactive),4.7% (inactive),100%,-149% (inactive),136%,-0.439 (inactive),-1.3e-05 (inactive),0.00364 (inactive),10.1% (inactive),24.7% (inactive)
CCOC(=O)CC12CN3CN(C1)CC(CC(=O)OCC)(C3)C2=O,596,-28.6% (inactive),7.3% (inactive),83.7%,-54.7% (inactive),110%,-0.497 (inactive),-2.2e-05 (inactive),0.00533 (inactive),-1.85% (inactive),25.3% (inactive)
O=c1c2cc(N3CCOCC3)ccc2[nH]c(=S)n1CCCN1CCCC1,739,3% (inactive),6.2% (inactive),105%,-35% (inactive),106%,-0.0484 (active),-1.6e-06 (inactive),0.00568 (inactive),3.61% (inactive),32.7% (inactive)
C=CCn1c(-c2ccc(OC)cc2)nc2ccccc21,386,-3.5% (inactive),1% (inactive),96.1%,-24.9% (inactive),86.4%,-0.488 (inactive),-4.7e-05 (inactive),0.0046 (inactive),-24.1% (inactive),-54.6% (inactive)
CCCCc1nccn1CCn1ccnc1CCCC,514,-5% (inactive),53.1% (active),75%,-75% (inactive),108%,-0.489 (inactive),1.9e-05 (inactive),0.00472 (inactive),26.7% (inactive),25.7% (inactive)
Cc1cccc(-n2c(=O)cc(N3CCN(c4ccc(F)cc4)CC3)[nH]c2=O)c1,605,0% (inactive),15.8% (inactive),50.1%,15.8% (inactive),83.6%,-0.448 (inactive),-2.5e-05 (inactive),0.00544 (inactive),-5.09% (inactive),-5.41% (inactive)
CC(=O)Nc1cccc(Oc2nc(C)cc(C)c2C#N)c1,950,4% (inactive),0.6% (inactive),111%,-87% (inactive),124%,-0.553 (inactive),-1.7e-05 (inactive),0.00763 (inactive),2.68% (inactive),22.3% (inactive)
CCc1ccc(C2CC(c3ccccc3)n3ncnc3N2)cc1 (stereo not drawn),626,1.1% (inactive),25.1% (inactive),72%,-22.9% (inactive),70.6%,-0.586 (inactive),-3.4e-05 (inactive),0.00702 (inactive),13.8% (inactive),28.3% (inactive)
Cc1cc(C)c2c(=O)n(CC(=O)NCCCN3CCN(c4ccccc4F)CC3)sc2n1,725,-2.8% (inactive),2.8% (inactive),105%,-81.4% (inactive),119%,-0.525 (inactive),-4.4e-05 (inactive),0.00504 (inactive),12% (inactive),34.1% (inactive)
CCc1nnc(NC(=O)C2Cc3ccccc3CN2S(=O)(=O)c2cccs2)s1 (stereo not drawn),521,-10.2% (inactive),-27.6% (inactive),116%,-57.1% (inactive),117%,-0.482 (inactive),-2.6e-05 (inactive),0.00706 (inactive),-21.3% (inactive),-50.1% (inactive)
COc1ccc(OC)c(-c2cc(C(=O)NCc3cccs3)no2)c1,248,1.3% (inactive),29.5% (inactive),101%,-23.8% (inactive),124%,-0.487 (inactive),-5.5e-06 (inactive),0.00616 (inactive),3.16% (inactive),32% (inactive)
CC1=C(C(=O)NC2CCC(C)CC2)C2(CCC(C)CC2)OC1=O (stereo not drawn),640,17.2% (inactive),-14.7% (inactive),99.8%,5.3% (inactive),126%,-0.486 (inactive),7.7e-06 (inactive),0.00549 (inactive),10.7% (inactive),15.1% (inactive)
O=C(CSc1ncnc2ccccc12)NCCCO,458,-11% (inactive),-1.4% (inactive),104%,7.4% (inactive),101%,-0.628 (inactive),8.9e-06 (inactive),0.00699 (inactive),15.3% (inactive),26.4% (inactive)
CCN(CC)CCCN1C(=O)C(O)=C(C(C)=O)C1c1cccc(OC)c1 (stereo not drawn),468,7.8% (inactive),3.9% (inactive),97.3%,-142% (inactive),105%,-0.367 (inactive),-4.4e-05 (inactive),0.00698 (inactive),11.2% (inactive),13.5% (inactive)
CCCC(=O)Nc1nnc(CC(=O)N2CCCC2)s1,845,4.5% (inactive),3.1% (inactive),106%,-55% (inactive),115%,-0.31 (inactive),-5.4e-05 (inactive),0.006 (inactive),14.1% (inactive),21.6% (inactive)
C/C(N)=C(/C#N)C(=O)COC(=O)CCSc1ccccc1,422,3.1% (inactive),7.6% (inactive),117%,-20.4% (inactive),107%,-0.464 (inactive),-6.7e-05 (inactive),0.00505 (inactive),13.7% (inactive),-9.84% (inactive)
Cc1nn(C)c(C)c1CN(C)C(=O)c1cc2nc(-c3ccco3)cc(C(F)(F)F)n2n1,419,5.7% (inactive),-21.4% (inactive),128%,-33.1% (inactive),106%,-0.182 (inactive),-2e-05 (inactive),0.00389 (inactive),1.09% (inactive),-8.24% (inactive)
CCOc1ccc(CNc2ccc3c(c2)ncn3C)cc1,174,-3% (inactive),-8.8% (inactive),72.5%,4.7% (inactive),90.2%,-0.435 (inactive),-1.3e-05 (inactive),0.00471 (inactive),-27.2% (inactive),-76.3% (inactive)
Cn1c(=O)c2ncn(CC(=O)NCCOc3ccc(C(C)(C)C)cc3)c2n(C)c1=O,762,2.2% (inactive),-9.8% (inactive),103%,-15.3% (inactive),106%,-0.582 (inactive),-3.7e-05 (inactive),0.00671 (inactive),-12.6% (inactive),-14.5% (inactive)
CS(=O)(=O)N1CCCC(C(=O)NCc2ccccc2Cl)C1 (stereo not drawn),636,-10.2% (inactive),20.1% (inactive),77.4%,-124% (inactive),97.8%,-0.59 (inactive),-1.1e-05 (inactive),0.00562 (inactive),3.11% (inactive),8.19% (inactive)
